Where “and” joins values, the source holds several entries; their conditions need not be identical. Identical values can stand only once. Among all 5,500 compounds or so, about 2,000 (36%) were called active. Not shown: some 18% with an inconclusive outcome. Cut-off read from the data, not from the text of the source: active = normalized growth mostly below about 0.91 (no sharp cut-off); inconclusive = no clear call, values can overlap the other calls; inactive = mostly above about 0.92. The list shows a part of the results.
Assay: chemical genetic growth profiling, strain panel (AID 1159580);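 note: tested at 20 µM; growth read once vehicle control cultures reached saturation at 30 °C; 1 = growth at the plate median or of vehicle wells; lower values mean less growth of the strain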
Conditions: growth OD

Measured: normalized growth

COC(=O)C1=C(C)NC(C)=C(C(=O)OCCN(C)Cc2ccccc2)C1c1cccc([N+](=O)[O-])c1 (stereo unspecified)
inactive: S. cerevisiae deletion strains, locus YJR075W, strain HOC1, hits give low values 0.973 and 0.963 | S. cerevisiae deletion strains, locus YKL009W, strain mrt4, hits give low values 0.97 | S. cerevisiae deletion strains, locus YKL068W, hits give low values 0.994 | S. cerevisiae deletion strains, locus YKL085W, strain MDH1 (second series), hits give low values 0.993 | S. cerevisiae deletion strains, locus YKL085W, strain MDH1, hits give low values 0.993 | S. cerevisiae deletion strains, locus YKL160W, strain elf1, hits give low values 0.963 | S. cerevisiae deletion strains, locus YKL190W, strain CNB1, hits give low values 0.99 | S. cerevisiae deletion strains, locus YKR001C, strain vps1, hits give low values 1.01 | S. cerevisiae deletion strains, locus YKR026C, strain gcn3, hits give low values 0.97 | S. cerevisiae deletion strains, locus YKR091W, strain srl3, hits give low values 0.993 | S. cerevisiae deletion strains, locus YLL001W, strain dnm1, hits give low values 0.98 | S. cerevisiae deletion strains, locus YLL026W, hits give low values 0.998 | S. cerevisiae deletion strains, locus YLL041C, strain sdh2, hits give low values 0.968 | S. cerevisiae deletion strains, locus YLR027C, strain aat2, hits give low values 0.988 | S. cerevisiae deletion strains, locus YLR039C, strain RIC1, hits give low values 0.999 | S. cerevisiae deletion strains, locus YLR058C, strain SHM2, hits give low values 0.963 | S. cerevisiae deletion strains, locus YLR102C, strain apc9, hits give low values 0.987 | S. cerevisiae deletion strains, locus YLR113W, strain HOG1, hits give low values 0.93 | S. cerevisiae deletion strains, locus YLR221C, strain rsa3, hits give low values 0.982 | S. cerevisiae deletion strains, locus YLR258W, strain gsy2, hits give low values 0.973 | S. cerevisiae deletion strains, locus YLR262C, strain YPT6 (second series), hits give low values 0.952 | S. cerevisiae deletion strains, locus YLR262C, strain YPT6, hits give low values 0.947 | S. cerevisiae deletion strains, locus YLR268W, strain sec22, hits give low values 1 | S. cerevisiae deletion strains, locus YLR320W, strain mms22, hits give low values 0.986 | S. cerevisiae deletion strains, locus YLR330W, strain CHS5, hits give low values 0.993 | S. cerevisiae deletion strains, locus YLR342W, strain FKS1 (second series), hits give low values 0.957 | S. cerevisiae deletion strains, locus YLR342W, strain FKS1, hits give low values 0.996 | S. cerevisiae deletion strains, locus YLR357W, strain rsc2, hits give low values 0.965 | S. cerevisiae deletion strains, locus YLR370C, strain arc18, hits give low values 0.984 | S. cerevisiae deletion strains, locus YLR371W, strain rom2, hits give low values 0.967 | S. cerevisiae deletion strains, locus YLR384C, strain iki3, hits give low values 0.98 | S. cerevisiae deletion strains, locus YLR418C, strain cdc73, hits give low values 0.96 | S. cerevisiae deletion strains, locus YML016C, strain PPZ1, hits give low values 0.99 | S. cerevisiae deletion strains, locus YML032C, strain rad52, hits give low values 0.961 | S. cerevisiae deletion strains, locus YML120C, strain ndi1, hits give low values 1.02 | S. cerevisiae deletion strains, locus YML124C, strain tub3, hits give low values 0.992 | S. cerevisiae deletion strains, locus YMR058W, strain fet3, hits give low values 0.993 | S. cerevisiae deletion strains, locus YMR078C, strain ctf18, hits give low values 0.977 | S. cerevisiae deletion strains, locus YMR125W, strain sto1, hits give low values 0.978 | S. cerevisiae deletion strains, locus YMR129W, hits give low values 1 | S. cerevisiae deletion strains, locus YMR205C, strain PFK2, hits give low values 0.986 | S. cerevisiae deletion strains, locus YMR223W, strain ubp8, hits give low values 0.978 | S. cerevisiae deletion strains, locus YMR231W, strain pep5, hits give low values 0.998 | S. cerevisiae deletion strains, locus YMR263W, strain SAP30, hits give low values 0.988 | S. cerevisiae deletion strains, locus YMR307W, strain GAS1, hits give low values 0.744 | S. cerevisiae deletion strains, locus YNL067W, strain RPL9B, hits give low values 0.999 | S. cerevisiae deletion strains, locus YNL071W, strain lat1, hits give low values 0.97 | S. cerevisiae deletion strains, locus YNL128W, strain TEP1, hits give low values 0.987 and 1.05 | S. cerevisiae deletion strains, locus YNL153C, strain GIM3, hits give low values 0.98 | S. cerevisiae deletion strains, locus YNL175C, strain NOP13, hits give low values 1 | S. cerevisiae deletion strains, locus YNL183C, strain NPR1, hits give low values 0.923 | S. cerevisiae deletion strains, locus YNL197C, strain WHI3, hits give low values 1.02 | S. cerevisiae deletion strains, locus YNL209W, strain ssb2, hits give low values 0.978 | S. cerevisiae deletion strains, locus YNL224C, strain SQS1, hits give low values 0.993 | S. cerevisiae deletion strains, locus YNL233W, strain BNI4, hits give low values 0.981 | S. cerevisiae deletion strains, locus YNL248C, strain rpa49, hits give low values 0.968 | S. cerevisiae deletion strains, locus YNL250W, strain rad50, hits give low values 0.981 | S. cerevisiae deletion strains, locus YNL271C, strain bni1, hits give low values 1 | S. cerevisiae deletion strains, locus YNL298W, strain CLA4, hits give low values 0.996 | S. cerevisiae deletion strains, locus YNL307C, strain MCK1, hits give low values 0.968 | S. cerevisiae deletion strains, locus YNL322C, strain KRE1 (second series), hits give low values 0.996 | S. cerevisiae deletion strains, locus YNL322C, strain KRE1, hits give low values 0.995 | S. cerevisiae deletion strains, locus YNR049C, strain mso1, hits give low values 0.974 | S. cerevisiae deletion strains, locus YNR052C, strain pop2, hits give low values 0.999 | S. cerevisiae deletion strains, locus YOL006C, strain TOP1, hits give low values 1.01 | S. cerevisiae deletion strains, locus YOL012C, strain htz1 0.795 | S. cerevisiae deletion strains, locus YOL147C, strain pex11, hits give low values 0.99 | S. cerevisiae deletion strains, locus YOR001W, strain rrp6, hits give low values 0.994 | S. cerevisiae deletion strains, locus YOR061W, strain CKA2, hits give low values 0.964 | S. cerevisiae deletion strains, locus YOR069W, strain VPS5, hits give low values 1.01 | S. cerevisiae deletion strains, locus YOR070C, strain gyp1, hits give low values 0.979 | S. cerevisiae deletion strains, locus YOR080W, strain dia2, hits give low values 0.979 | S. cerevisiae deletion strains, locus YOR083W, strain WHI5 (second series), hits give low values 1.01 | S. cerevisiae deletion strains, locus YOR083W, strain WHI5, hits give low values 1 | S. cerevisiae deletion strains, locus YOR106W, strain vam3, hits give low values 0.971 | S. cerevisiae deletion strains, locus YOR136W, strain idh2, hits give low values 0.984 | S. cerevisiae deletion strains, locus YOR144C, strain elg1, hits give low values 0.999 | S. cerevisiae deletion strains, locus YOR184W, strain ser1, hits give low values 0.956 | S. cerevisiae deletion strains, locus YOR231W, strain MKK1, hits give low values 0.969 | S. cerevisiae deletion strains, locus YOR265W, strain rbl2, hits give low values 0.999 | S. cerevisiae deletion strains, locus YOR270C, strain vph1, hits give low values 0.939 | S. cerevisiae deletion strains, locus YOR290C, strain snf2, hits give low values 0.975 | S. cerevisiae deletion strains, locus YOR316C, strain cot1, hits give low values 0.98 | S. cerevisiae deletion strains, locus YPL051W, strain arl3, hits give low values 0.979 | S. cerevisiae deletion strains, locus YPL055C, strain LGE1, hits give low values 0.951 and 0.966 | S. cerevisiae deletion strains, locus YPL078C, strain atp4, hits give low values 0.995 | S. cerevisiae deletion strains, locus YPL106C, strain sse1, hits give low values 0.887 | S. cerevisiae deletion strains, locus YPL240C, strain hsp82, hits give low values 0.985 | S. cerevisiae deletion strains, locus YPL241C, strain CIN2, hits give low values 0.991 and 0.972 | S. cerevisiae deletion strains, locus YPL256C, strain CLN2, hits give low values 0.957 | S. cerevisiae deletion strains, locus YPR119W, strain clb2, hits give low values 0.984 | S. cerevisiae deletion strains, locus YPR141C, strain kar3, hits give low values 0.982 | S. cerevisiae deletion strains, locus YPR163C, strain tif3, hits give low values 0.996 | S. cerevisiae deletion strains, locus YPR167C, strain met16, hits give low values 0.988 | S. cerevisiae deletion strains, strain wtn01, hits give low values 0.981 | S. cerevisiae strains, strain wild type, hits give low values 0.998
